# Screening data from PubChem BioAssay.
# mIDH1 inhibitor: qHTS for Inhibitors of mutant isocitrate dehydrogenase 1 (IDH1): qHTS; AID 602179, 2012; actives 0.093% (n = 390,000); IDH1-R132H enzyme, NADPH consumption, diaphorase/resazurin fluorescence; Potency, µM (series often up to 76.6 µM), actives largely listed as inhibitors; Isocitrate dehydrogenase [NADP] cytoplasmic (Homo sapiens), O75874; further: nearly all actives have a fitted effect of over 65% in size
#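 IDH1-R132H (0.5 ug/mL) preincubated 30 min with compound, then NADPH (0.016 mM) and alpha-KG (2 mM) added; 80 min at RT, pH 7.5. Remaining NADPH coupled via diaphorase/resazurin to fluorescence (540/590 nm); concentration-response curves normalized to no-enzyme control.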
# RGS4 inhibitor: Inhibitors of Regulator of G Protein Signaling (RGS) 4: qHTS. Potency, µM (series often up to 114 µM), most hits filed as inhibitors. actives 0.039% (n = 390,000). Regulator of G-protein signaling 4 (Homo sapiens), P49798. Transcreener GDP fluorescence polarization, RGS4-accelerated GTP hydrolysis; further: nearly all actives have a fitted effect of over 75% in size
# Target sequence (P49798 whole entry, looked up): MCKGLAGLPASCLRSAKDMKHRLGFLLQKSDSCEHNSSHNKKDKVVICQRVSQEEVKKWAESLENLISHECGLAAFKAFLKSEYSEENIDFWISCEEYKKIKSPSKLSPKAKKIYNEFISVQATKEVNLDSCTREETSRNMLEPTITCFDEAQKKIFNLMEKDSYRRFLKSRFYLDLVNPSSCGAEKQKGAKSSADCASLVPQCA
#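 MLSMR compounds (23 nl, pin-transferred) preincubated 10 min at room temperature with a 500nM (2x) first reagent, then RGS4 at 900nM (2x) plus Transcreener GDP mix added; fluorescence polarization (620/688 nm) read before and after 90 min at 30 °C.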
# ASM inhibitor: Inhibitors of Secretory Acid Sphingomyelinase (S-ASM): qHTS; placental ASM, HMU-PC fluorogenic substrate, 60 min; actives 0.006% (n = 340,000); Potency, µM (doses to about 57.5 µM), usual class: inhibitors; AID 504937, 2011; Sphingomyelin phosphodiesterase (Homo sapiens), P17405
#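 Fluorescence read-out (Ex 386 nm, Em 447 nm) after stopping the reaction at pH 10. Enzyme: ASM from human placenta; substrate HMU-PC0, 9 uM final; 60 min, 37 °C. Compound preincubation 10 min, ambient temperature.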
# ClpP mod: qHTS Assay for Activators of ClpP | purified B. subtilis ClpP, FRET peptide cleavage, 20 min | ATP-dependent Clp protease proteolytic subunit (Bacillus subtilis (strain 168)), P80244 | actives 1.9% (n = 340,000) | Potency, µM (highest dose often 57.5 µM); active means well fitted falling curve with a large enough effect; inconclusive means small, poorly fitted or top-dose-only effect; inactive means no such curve, though single readings can be large or run the other way; further: the source files actives as falling curves though it sought activators and does not explain the sign; nearly all actives have a fitted effect of over 65% in size
# Target sequence (P80244 whole entry, looked up): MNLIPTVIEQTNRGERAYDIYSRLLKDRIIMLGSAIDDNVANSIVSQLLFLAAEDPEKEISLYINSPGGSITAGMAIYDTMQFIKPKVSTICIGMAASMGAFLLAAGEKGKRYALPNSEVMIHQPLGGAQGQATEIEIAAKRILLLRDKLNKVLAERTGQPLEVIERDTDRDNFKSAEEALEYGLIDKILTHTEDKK
#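 FRET quenching reversal measured ClpP activation: 10 microg/mL B. subtilis ClpP at pH 8 with the FRET-FV decapeptide, read at 430 nm after 320 nm excitation. The 20-min minus 0-min signal was scaled between DMSO/no-enzyme wells and ADEP (5.8 microM final).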
# LDHA block: qHTS assay for inhibitors of human lactate dehydrogenase. L-lactate dehydrogenase A chain (Homo sapiens), P00338. purified LDHA, NADH/diaphorase-resazurin fluorescence; stronger effect = lower value. activity change, % (values are at about 110 or 230 µM). actives 0.15% (n = 480,000). AID 1347041, 2019; in the data active means activity change below about -30%; inconclusive means mostly about -25% to -30%
#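 Resorufin fluorescence (ex540/em590), read at 0 and 20 min after diaphorase/resazurin addition, reports the NADH left after a 5 min room-temperature reaction of 2 nM human LDH5 with 0.06 mM NADH and 0.2 mM pyruvate.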
# Mito fusion act: qHTS Assay for Small Molecule Inhibitors of Mitochondrial Division or Activators of Mitochondrial Fusion | S. cerevisiae fusion-defective mutant growth rescue, CellTiterGlo 48 h | Potency, µM (titrated, usually from 46.1 µM), usual class: activators | actives 0.23% (n = 320,000); further: nearly all actives have a fitted effect of over 45% in size
#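 Yeast fusion mutant, YPEG (non-fermentable carbon), compound, 48 h at 37C non-permissive; CellTiterGlo added, 10 min RT, luminescence read. Rescued growth = division inhibition.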
# Numbers stand for hits; . = inactive; ? = inconclusive; / = no result shown; ! = a repeat was not active; [ ] = dose if it differs, or a comment. This excerpt belongs to a sample that is enriched for hits. Unless noted, the call rests on the fitted dose curve; in most records, active means well fitted curve in the direction sought with a large enough effect; inconclusive means small, poorly fitted or top-dose-only effect, or another doubt; inactive means no such curve, though single readings can be large; an effect the other way counts as inactive or inconclusive.
SMILES,mIDH1 inhibitor,RGS4 inhibitor,ASM inhibitor,ClpP mod,LDHA block,Mito fusion act
Cc1ccc2[nH]c(=O)c(CN(CCc3ccccc3)C(=O)N3CCOCC3)cc2c1,.,.,.,14.1µM,.,.
O=C(O)c1ccc2c(c1)C1C=CCC1C(c1cc3c(cc1Br)OCO3)N2 (stereo not drawn),.,.,.,.,.,11µM
Cc1ccc(C=Nc2ccccc2C(N)=O)cc1,.,.,.,31.6µM,.,.
O=C(COC(=O)c1cc2ccccc2oc1=O)c1cccc([N+](=O)[O-])c1,.,.,.,32µM,.,.
NS(=O)(=O)c1ccc(NC(=S)NC(=O)c2ccco2)cc1,.,.,/,10µM,.,.
COc1ccc(-c2nc(-c3ccccc3)c(-c3cccs3)[nH]2)cc1OC,.,.,.,28µM,.,.
CSc1ccc(CN(C)CC(=O)Nc2c(F)cccc2F)cc1,.,.,.,/,-33,.
O=C(O)c1ccc2nc(C(F)(F)F)[nH]c2c1,.,.,.,.,.,.
CC(NCCC1(c2ccccc2)CCOC(C)(C)C1)c1ccccc1 (stereo not drawn),/,/,/,/,.,/
C=C(C)Cn1c(N2CCN(c3ccccc3)CC2)nc2c1c(=O)n(C)c(=O)n2C,/,/,/,/,.,/
Cc1cc(C)c(C#N)c(SCc2ccccc2C)n1,.,.,.,.,.,7.1µM
CC1CCN(S(=O)(=O)c2ccc(NC(=O)CN3CCN(C)CC3)cc2)CC1,.,.,.,.,-41,.
COc1ccc(-c2noc(CCCC(=O)NCc3ccco3)n2)cc1OC,.,.[11.4 µM],.,28µM,.,.
O=C(OCC(=O)N1CCN(C(=O)COC(=O)c2ccccc2NCCO)CC1)c1ccccc1NCCO,.,.,.,.,.,/
COc1ccccc1OCCC(=O)OCC(=O)Nc1cccc(Br)c1,.,.,.,?,.,.
CC(C(=O)Nc1ccc(F)cc1F)N1CCN(c2ccc([N+](=O)[O-])c3cnccc23)CC1 (stereo not drawn),/,/,/,/,.,/
Cc1cccc(C)c1NC(=O)C(c1ccc(C(F)(F)F)cc1)n1c(=O)c(-c2cc3ccccc3[nH]2)nc2ccccc21 (stereo not drawn),/,/,/,.,.,/
CCC(=O)N(CCc1ccccc1)Cc1cc2cc3c(cc2[nH]c1=O)OCO3,.,?,.,14.1µM,.,.
Cc1ccc(CSc2ncnc3c2cnn3-c2ccc(C)cc2)cc1,.,.,.,.,.,.
Cc1ccc(NC(N)=S)cc1C,.,.,.,28µM,.,.
CCCCC(=O)NC(=S)Nc1cccc(NC(=O)c2ccco2)c1,.,.,.,25µM,.,.
Cc1ccc(Oc2nc(-c3ccccc3)ncc2S(C)(=O)=O)cc1,.,.,.,.,.,.
CC(=O)N1CCC2(CC1)Oc1ccc(Br)cc1C1CC(c3cccnc3)=NN12 (stereo not drawn),/,/,/,/,.,/
O=C(Cc1ccccc1)N1CCN(c2ncccn2)CC1,.,.,.,.,.,.
Cc1ccc(-n2ncc3c(SCc4ccccc4)ncnc32)cc1,.,.,.,22µM,.,.
CCCCCC(=O)Nc1ccc2oc(-c3cccnc3)nc2c1,.,.,.,16µM,.,.
CCn1c(SCC(N)=O)nnc1-c1ccc(S(=O)(=O)N2CCN(C)CC2)cc1,.,.,.,31.6µM,.,.
O=Nc1c(O)n(Cc2ccc(Cl)cc2)c2ccccc12,.,.,.,.,.,.
CCN(CC)CCn1c(=S)[nH]c2cc3c(cc2c1=O)OCO3,?,.,.,.,.,.
